Experiment [1] is described as follows: SW1088 Cancer Cell Toxicity qHTS against the NCATS CANVASS Library (AID 1347350). Note: nearly all actives have a fitted effect of over 75% in size. Note: potency is the fitted concentration of half-maximal effect. In short, it runs like this:
(§1)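 1000 cells/well seeded and rested 4 h at 37 °C before pin transfer of compounds in an 11-pnt series. Exposure 72 h at 37 °C/5% CO2; viability by CellTiter-Glo luminescence after 15 min at room temperature.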
Background: qHTS replaces the single test concentration by a dilution series.

A short description of experiment [2]: U-118MG Cancer Cell Toxicity qHTS against the NCATS CANVASS Library (AID 1347351). Note: potency is the fitted concentration of half-maximal effect. In short, it runs like this:
as §1

A short description of experiment [3]: A2780 Cisplatin Sensitive Ovarian Cancer Cell Toxicity qHTS against the NCATS CANVASS Library (AID 1347353). Note: nearly all actives have a fitted effect of over 60% in size. In short, it runs like this: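 Quantitative HTS format: eleven compound concentrations applied to pre-seeded cells, 72 h incubation at 37 °C, then ATP detection by luminescence.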
Experiment [4] in a line: HPAF-II 24hr Apoptosis Induction qHTS against the NCATS CANVASS Library (AID 1347356). In short, it runs like this: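 Using an 11-point qHTS format, HPAF-II cells in DMEM/10% FBS received compounds for 24 h; doxorubicin titration as control. Caspase-3/7 activity quantified by DEVD-luciferase luminescence.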
Experiment [5] can be described thus: HEK293 18hr Apoptosis Induction qHTS against the NCATS CANVASS Library (AID 1347357). Note: potency is the fitted concentration of half-maximal effect. In short, it runs like this: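 Luminescent caspase-3/7 signal is measured in HEK293 cells exposed for 18 hours to an 11-point concentration series; doxorubicin serves as the plate control.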
A short description of experiment [6]: HPAF-II 12hr Apoptosis Induction qHTS against the NCATS CANVASS Library (AID 1347358). In short, it runs like this: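 Twelve-hour compound exposure of HPAF-II cells in DMEM with 10% FBS, then luminescent Caspase-Glo 3/7 detection after 15 min at room temperature; doxorubicin control.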
Experiment [7] in a line: HPAF-II 18hr Apoptosis Induction qHTS against the NCATS CANVASS Library (AID 1347360). In short, it runs like this: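 Apoptosis was scored as caspase-3/7 activity in HPAF-II pancreatic cancer cells treated 18 hours with an 11-point concentration series.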
Experiment [8] in a line: KB-8-5-11 Cancer Cell Toxicity qHTS against the NCATS CANVASS Library (AID 1347364). Note: nearly all actives have a fitted effect of over 75% in size. Note: potency is the fitted concentration of half-maximal effect. In short, it runs like this:
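Luminescent ATP signal (CellTiter-Glo, 10 min at room temperature) measured cell survival of KB-8-5-11 after 72 hr compound treatment. For confirmation, the cells were also grown with 1uM tariquidar.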

Experiment [9] in a line: qHTS for ATAD5 Agonist screened against the NCATS CANVASS Library (AID 1347367).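 Note: luciferase reporter driven by ATAD5 which rises upon DNA damage.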 In short, it runs like this: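 Step one plated reporter cells and let them acclimate 5hr. Step two pinned compounds with MMS as positive and 0.46% DMSO as negative control. After 16hr incubation, fluorescence viability then luminescence were read.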
A short description of experiment [10]: MCF7 Cancer Cell Toxicity qHTS against the NCATS CANVASS Library (AID 1347369). Note: potency is the fitted concentration of half-maximal effect. In short, it runs like this:
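Cytotoxicity is measured by ATP content: MCF7 cells at 500 per well receive an 11-point compound series and, after 72 hr at 37C, are lysed with CellTiterGlo for luminescence.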

Experiment [11] in a line: qHTS for ATAD5 Antagonist screened against the NCATS CANVASS Library (AID 1347370).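 Note: HEK293T cells carrying an ATAD5 luciferase reporter co-treated with 10 µM 5-fluorouridine; series mostly up to about 46 µM; nearly all actives have a fitted effect of over 65% in size.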 In short, it runs like this:
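HEK293T-ATAD5 luc reporter, 2000 cells/well; 5hr attach; cpd + 10 uM 5-FUrd; 16hr 37C, 5% CO2. Readouts: CellTiter-Fluor fluorescence (1hr), then Amplite luciferase luminescence (30min RT).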

The nature of experiment [12]: J3T Cancer Cell Toxicity qHTS against the NCATS CANVASS Library (AID 1347371). Note: potency is the fitted concentration of half-maximal effect. In short, it runs like this:
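ATP-based cytotoxicity in canine J3T cells: 72 hr exposure at 37C, 11-point titration, CellTiterGlo luminescent detection.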

Experiment [13] concerns the target Nuclear receptor subfamily 1 group I member 3 (Homo sapiens) (UniProt Q14994). Briefly: qHTS for Constitutive Androstane Receptor (CAR) Antagonist screened against the NCATS CANVASS Library (AID 1347372). Note: potency is the fitted concentration of half-maximal effect. In short, it runs like this: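 Antagonist mode: compound added alongside 50 nM CITCO to HepG2-hCAR-CYP2B6 reporter cells, 24hr at 37C. Viability by CellTiter-Fluor fluorescence, then CAR-driven luciferase by ONE-Glo luminescence.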

Experiment [14] can be described thus: Cytotoxicity qHTS for assessment of Hepg2 cells membrane integrity screened against the NCATS CANVASS Library (AID 1347387). In short, it runs like this:
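Membrane damage in HepG2 monolayers was estimated from released LDH, measured with CytoTox-ONE (ex 560/em 590 nm), after 5 hr treatment across 0.59 nM - 46 uM final.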

Experiment [15] in a line: qHTS for activators of dead-cell proteases activity screened against the NCATS CANVASS Library (AID 1347392).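 Note: luminescence from protease leaking out of membrane-damaged cells cleaving impermeant substrate; rising signal means more cytotoxicity.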 Note: potency is the fitted concentration of half-maximal effect. In short, it runs like this:
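Luminescent dead-cell protease readout (AAF-aminoluciferin, 15 min, room temperature) after 5 h compound treatment of HepG2 cells (2000/well, pre-attached 18 h). Eleven concentrations.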

A short description of experiment [16]: Vero-766 cells viability qHTS against the NCATS CANVASS Library: Counterscreen for Zika virus inhibition assay (AID 1347394). Note: nearly all actives have a fitted effect of over 60% in size. Note: potency is the fitted concentration of half-maximal effect. In short, it runs like this: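 This cytotoxicity counterscreen uses African green monkey Vero 766 cells in the absence of Zika virus. Compounds are incubated with cells for 72 h, and ATP-based luminescence reports viability.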
Experiment [17] is described as follows: Viability qHTS for inhibitors of the SERCaMP assay screened against the NCATS CANVASS Library (AID 1347400). Note: nearly all actives have a fitted effect of over 70% in size. Note: potency is the fitted concentration of half-maximal effect. In short, it runs like this:
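Measures loss of viability in SERCaMP reporter SH-SY5Y cells treated for 48 h with compounds; luminescent ATP detection by CellTiter-Glo.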

Experiment [18] in a line: Redox Reaction Profiling qHTS: Assay Interference Panel against the NCATS CANVASS Library (AID 1347401). In short, it runs like this:
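Redox-cycling liability assessed as DTT-driven conversion of resazurin (5 uM, with 200 uM DTT, HEPES pH 7.3) to fluorescent resorufin. Fluorescence at 525/598 nm measured initially and after 15 min dark incubation.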

Experiment [19] can be described thus: Secretion counterscreen for inhibitors of the SERCaMP assay screened against the NCATS CANVASS Library (AID 1347390).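 Note: light from luciferase secreted into medium read as a measure of general secretion.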 Note: potency is the fitted concentration of half-maximal effect. In short, it runs like this:
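Counterscreen identifying compounds that disrupt secretion, using SH-SY5Y cells with a constitutively secreted Gaussia luciferase reporter. A 20 h compound exposure (top 77 uM) precedes luminescent detection with coelenterazine.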
(In general: A counterscreen serves to expose hits that act by an unwanted route or on another target.)

Records with an inconclusive call do not appear. Activity calls are given as the source filed them. Calls come from the whole dose curve; as a rule, active = well fitted curve in the direction sought with a large enough effect; inconclusive = small, poorly fitted or top-dose-only effect, or another doubt; inactive = no such curve, though single readings can be large; an effect the other way counts as inactive or inconclusive.

Sequence of Nuclear receptor subfamily 1 group I member 3 (Homo sapiens) (Q14994 whole entry, looked up): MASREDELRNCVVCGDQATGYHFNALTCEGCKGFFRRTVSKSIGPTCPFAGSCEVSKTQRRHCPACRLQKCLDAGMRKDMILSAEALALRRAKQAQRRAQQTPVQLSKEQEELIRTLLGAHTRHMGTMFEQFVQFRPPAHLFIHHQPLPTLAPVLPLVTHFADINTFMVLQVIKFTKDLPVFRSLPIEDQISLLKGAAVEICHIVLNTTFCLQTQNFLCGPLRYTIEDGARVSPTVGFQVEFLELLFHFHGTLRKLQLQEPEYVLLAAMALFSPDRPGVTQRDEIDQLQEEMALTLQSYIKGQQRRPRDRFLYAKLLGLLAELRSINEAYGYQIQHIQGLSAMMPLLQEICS

In the case of `CC1=CC2CC[C@@H]3[C@@H](C)C[C@H](C)[C@@H](C1)N23` (some centres not stated), the Potency result in experiment [1], in experiment [2], in experiment [3], in experiment [5], in experiment [8] and in experiment [9] was “inactive” in each case. Also, the Potency entry in experiment [10], in [11], in [12], in experiment [13], in experiment [15] and in experiment [16] was “inactive” in each case. Further, the Potency result in [17] and in experiment [18] was “inactive” throughout. The result in [4], in experiment [6], in experiment [7] and in experiment [14] was inactive.

For `C[C@@H]1CC[C@@H](c2ccoc2)N2C[C@@]3(CC[C@@H]12)CS[C@@]1(CC[C@H]2[C@H](C)CC[C@@H](c4ccoc4)N2[C@@H]1O)C3`, the Potency in experiment [2] is 8.41 µM (active); in [5], 8.33 µM (active); in experiment [8], 8.33 µM (active); in experiment [10], 11.7 µM (active); in [12], 9.35 µM (active); in experiment [13], 8.31 µM (active). Also, the Potency in experiment [19] is 12.2 µM (active); in experiment [15] it was 11.7 µM (active); in experiment [16] it was 7.41 µM (active); in experiment [17], 13.5 µM (active). Moreover, the Potency entry in experiment [18] was “inactive”.

As for `c1ccc2c3c([nH]c2c1)CNCC3`, the Potency in experiment [1] is 26.6 µM (active). For the same compound, the Potency entry in experiment [3], in [5], in experiment [8], in experiment [9], in [10] and in experiment [11] was “inactive” each time. Also, the Potency result in experiment [12], in experiment [13], in experiment [19], in [15], in experiment [16] and in experiment [17] was “inactive” throughout. In addition, the Potency result in experiment [18] is “inactive”. The compound was called inactive in experiment [4], in experiment [6], in [7] and in experiment [14].

On to `CCN1C[C@]2(C)CC[C@@H](O)[C@]34C1[C@H](C[C@H]23)C12CCC(CC14)[C@](O)(CO)[C@H]2O` (some centres not stated), for which the Potency entry in [1], in experiment [2], in experiment [3], in [5], in [8] and in [9] was “inactive” throughout. Moreover, the Potency entry in experiment [10], in [11], in experiment [12], in [19], in experiment [15] and in [16] was “inactive” each time. Besides, the Potency entry in experiment [17] and in [18] was “inactive” in each case. Besides, the call in experiment [4], in [6], in [7] and in experiment [14] was inactive.

`CNCCc1ccccc1`: the Potency result in experiment [1], in [2], in experiment [3], in [5], in experiment [8] and in [9] was “inactive” in each case. The Potency entry in experiment [10], in [11], in [12], in [13], in experiment [19] and in [15] was “inactive” in each case. In addition, the Potency result in experiment [16], in experiment [17] and in [18] was “inactive” in each case. The result in experiment [4], in [6], in experiment [7] and in experiment [14] was inactive.

In the case of `COC(=O)C1=C2Nc3ccccc3[C@@]23CCN2CC(C(C)=O)C1C[C@H]23` (some centres not stated), the Potency result in experiment [1], in experiment [2], in experiment [3], in [5], in experiment [8] and in experiment [9] was “inactive” throughout. The Potency result in experiment [10], in experiment [11], in experiment [12], in [13], in [19] and in [15] was “inactive” throughout. The Potency result in [16], in experiment [17] and in experiment [18] was “inactive” in each case. Besides, the result in experiment [4], in experiment [6], in experiment [7] and in [14] was inactive.

As to `CO[C@H](c1ccccc1)[C@H]1NC(=O)C(C)NC(=O)C(C[C@@H](C)CO)N(C)C(=O)[C@@H](C(O)c2cn(C(C)(C)C3CO3)c3ccccc23)NC(=O)C(C(C)C=C(C)C)NC(=O)C(CC(C)C)N(C)C(=O)C(C(C)C)NC1=O` (some centres not stated), the Potency result in experiment [1], in [2], in experiment [3], in [5], in experiment [8] and in experiment [9] was “inactive” each time. Further, the Potency result in experiment [10], in experiment [11], in [12], in experiment [13], in experiment [19] and in [15] was “inactive” in each case. For the same compound, the Potency result in experiment [16], in experiment [17] and in experiment [18] was “inactive” each time. In addition, the result in [4], in [6], in experiment [7] and in experiment [14] was inactive.

The record behind these values is PubChem BioAssay (NCATS).
